Hit rate of the full screen: of about 5,500 compounds, about 2,000 (36%) were called active. Inconclusive results (about 18%) are left out. Cut-off read from the data, not from the text of the source: active = normalized growth mostly below about 0.91 (no sharp cut-off); inconclusive = no clear call, values can overlap the other calls; inactive = mostly above about 0.92. This is one part of the list.
Assay: chemical genetic growth profiling, strain panel (AID 1159580);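 note: tested at 20 µM; growth read once vehicle control cultures reached saturation at 30 °C; 1 = growth at the plate median or of vehicle wells; lower values mean less growth of the strain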
Settings: growth OD

Measured: normalized growth

COC(=O)C(N)CS (configuration not stated)
inactive: S. cerevisiae deletion strains, locus YJR075W, strain HOC1, hits give low values 0.977 | S. cerevisiae deletion strains, locus YKL009W, strain mrt4, hits give low values 1.02 | S. cerevisiae deletion strains, locus YKL068W, hits give low values 0.99 | S. cerevisiae deletion strains, locus YKL085W, strain MDH1 (second series), hits give low values 0.992 | S. cerevisiae deletion strains, locus YKL085W, strain MDH1, hits give low values 0.992 | S. cerevisiae deletion strains, locus YKL160W, strain elf1, hits give low values 1.02 | S. cerevisiae deletion strains, locus YKL190W, strain CNB1, hits give low values 0.998 | S. cerevisiae deletion strains, locus YKR001C, strain vps1, hits give low values 0.924 | S. cerevisiae deletion strains, locus YKR026C, strain gcn3, hits give low values 0.985 | S. cerevisiae deletion strains, locus YKR091W, strain srl3, hits give low values 0.99 | S. cerevisiae deletion strains, locus YLL001W, strain dnm1, hits give low values 0.948 | S. cerevisiae deletion strains, locus YLL026W, hits give low values 0.978 | S. cerevisiae deletion strains, locus YLL041C, strain sdh2, hits give low values 0.985 | S. cerevisiae deletion strains, locus YLR027C, strain aat2, hits give low values 0.988 | S. cerevisiae deletion strains, locus YLR039C, strain RIC1, hits give low values 0.897 | S. cerevisiae deletion strains, locus YLR058C, strain SHM2, hits give low values 0.99 | S. cerevisiae deletion strains, locus YLR102C, strain apc9, hits give low values 0.98 | S. cerevisiae deletion strains, locus YLR113W, strain HOG1, hits give low values 0.972 | S. cerevisiae deletion strains, locus YLR221C, strain rsa3, hits give low values 0.961 | S. cerevisiae deletion strains, locus YLR258W, strain gsy2, hits give low values 1 | S. cerevisiae deletion strains, locus YLR262C, strain YPT6 (second series), hits give low values 0.926 | S. cerevisiae deletion strains, locus YLR262C, strain YPT6, hits give low values 0.943 | S. cerevisiae deletion strains, locus YLR320W, strain mms22, hits give low values 0.92 | S. cerevisiae deletion strains, locus YLR330W, strain CHS5, hits give low values 0.993 | S. cerevisiae deletion strains, locus YLR342W, strain FKS1 (second series), hits give low values 0.938 | S. cerevisiae deletion strains, locus YLR342W, strain FKS1, hits give low values 0.984 | S. cerevisiae deletion strains, locus YLR357W, strain rsc2, hits give low values 0.947 | S. cerevisiae deletion strains, locus YLR370C, strain arc18, hits give low values 0.996 | S. cerevisiae deletion strains, locus YLR371W, strain rom2, hits give low values 0.967 | S. cerevisiae deletion strains, locus YLR384C, strain iki3, hits give low values 0.992 | S. cerevisiae deletion strains, locus YLR418C, strain cdc73, hits give low values 0.888 | S. cerevisiae deletion strains, locus YML016C, strain PPZ1, hits give low values 0.989 | S. cerevisiae deletion strains, locus YML032C, strain rad52, hits give low values 0.962 | S. cerevisiae deletion strains, locus YML120C, strain ndi1, hits give low values 0.949 | S. cerevisiae deletion strains, locus YML124C, strain tub3, hits give low values 0.985 | S. cerevisiae deletion strains, locus YMR058W, strain fet3, hits give low values 0.963 | S. cerevisiae deletion strains, locus YMR078C, strain ctf18, hits give low values 0.968 | S. cerevisiae deletion strains, locus YMR125W, strain sto1, hits give low values 1.01 | S. cerevisiae deletion strains, locus YMR129W, hits give low values 1 | S. cerevisiae deletion strains, locus YMR205C, strain PFK2, hits give low values 0.957 | S. cerevisiae deletion strains, locus YMR223W, strain ubp8, hits give low values 0.965 | S. cerevisiae deletion strains, locus YMR231W, strain pep5, hits give low values 0.981 | S. cerevisiae deletion strains, locus YMR263W, strain SAP30, hits give low values 0.984 | S. cerevisiae deletion strains, locus YMR307W, strain GAS1, hits give low values 1 | S. cerevisiae deletion strains, locus YNL067W, strain RPL9B, hits give low values 0.968 | S. cerevisiae deletion strains, locus YNL071W, strain lat1, hits give low values 0.968 | S. cerevisiae deletion strains, locus YNL128W, strain TEP1, hits give low values 0.983 | S. cerevisiae deletion strains, locus YNL153C, strain GIM3, hits give low values 0.991 | S. cerevisiae deletion strains, locus YNL183C, strain NPR1, hits give low values 1 | S. cerevisiae deletion strains, locus YNL209W, strain ssb2, hits give low values 1.01 | S. cerevisiae deletion strains, locus YNL233W, strain BNI4, hits give low values 0.955 | S. cerevisiae deletion strains, locus YNL248C, strain rpa49, hits give low values 0.984 | S. cerevisiae deletion strains, locus YNL250W, strain rad50, hits give low values 0.98 | S. cerevisiae deletion strains, locus YNL271C, strain bni1, hits give low values 0.98 | S. cerevisiae deletion strains, locus YNL298W, strain CLA4, hits give low values 0.991 | S. cerevisiae deletion strains, locus YNL322C, strain KRE1 (second series), hits give low values 1 | S. cerevisiae deletion strains, locus YNL322C, strain KRE1, hits give low values 1 | S. cerevisiae deletion strains, locus YNR049C, strain mso1, hits give low values 0.986 | S. cerevisiae deletion strains, locus YNR052C, strain pop2, hits give low values 0.973 | S. cerevisiae deletion strains, locus YOL006C, strain TOP1, hits give low values 0.896 | S. cerevisiae deletion strains, locus YOL012C, strain htz1 1.21 | S. cerevisiae deletion strains, locus YOL147C, strain pex11, hits give low values 0.984 | S. cerevisiae deletion strains, locus YOR001W, strain rrp6, hits give low values 0.929 | S. cerevisiae deletion strains, locus YOR061W, strain CKA2, hits give low values 0.989 | S. cerevisiae deletion strains, locus YOR069W, strain VPS5, hits give low values 0.991 | S. cerevisiae deletion strains, locus YOR070C, strain gyp1, hits give low values 0.999 | S. cerevisiae deletion strains, locus YOR080W, strain dia2, hits give low values 0.979 | S. cerevisiae deletion strains, locus YOR083W, strain WHI5, hits give low values 0.988 | S. cerevisiae deletion strains, locus YOR106W, strain vam3, hits give low values 0.949 | S. cerevisiae deletion strains, locus YOR136W, strain idh2, hits give low values 0.978 | S. cerevisiae deletion strains, locus YOR144C, strain elg1, hits give low values 0.979 | S. cerevisiae deletion strains, locus YOR184W, strain ser1, hits give low values 0.911 | S. cerevisiae deletion strains, locus YOR231W, strain MKK1, hits give low values 1 | S. cerevisiae deletion strains, locus YOR265W, strain rbl2, hits give low values 0.992 | S. cerevisiae deletion strains, locus YOR270C, strain vph1, hits give low values 0.805 | S. cerevisiae deletion strains, locus YOR290C, strain snf2, hits give low values 1.02 | S. cerevisiae deletion strains, locus YOR316C, strain cot1, hits give low values 0.987 | S. cerevisiae deletion strains, locus YPL051W, strain arl3, hits give low values 1.01 | S. cerevisiae deletion strains, locus YPL055C, strain LGE1, hits give low values 0.993 | S. cerevisiae deletion strains, locus YPL078C, strain atp4, hits give low values 1.01 | S. cerevisiae deletion strains, locus YPL106C, strain sse1, hits give low values 1.03 | S. cerevisiae deletion strains, locus YPL240C, strain hsp82, hits give low values 0.987 | S. cerevisiae deletion strains, locus YPL241C, strain CIN2, hits give low values 0.996 | S. cerevisiae deletion strains, locus YPL256C, strain CLN2, hits give low values 1.05 | S. cerevisiae deletion strains, locus YPR119W, strain clb2, hits give low values 0.977 | S. cerevisiae deletion strains, locus YPR141C, strain kar3, hits give low values 0.979 | S. cerevisiae deletion strains, locus YPR167C, strain met16, hits give low values 0.98 | S. cerevisiae deletion strains, strain wtn01, hits give low values 0.967 | S. cerevisiae strains, strain wild type, hits give low values 0.983
active: S. cerevisiae deletion strains, locus YLR268W, strain sec22, hits give low values 0.871 | S. cerevisiae deletion strains, locus YNL307C, strain MCK1, hits give low values 0.797 | S. cerevisiae deletion strains, locus YPR163C, strain tif3, hits give low values 0.887
